Bioassay records: PubChem, National Center for Advancing Translational Sciences (NCATS)
HP1b chromo inh: HP1-beta chromodomain-methylated histone interaction inhibition; 390,000 tested, 0.56% active; P83916; Potency, µM (doses to about 114 µM), for the others: at the top dose activity change, negative = inhibition, actives largely listed as inhibitors; AID 540317; AlphaScreen HP1-beta / biotin-H3K9me3 peptide binding; also: nearly all actives have a fitted effect of over 70% in size
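Compound inhibition of the preformed complex between 50 nM HP1-beta and 50 nM biotinylated H3K9me3 peptide was read by AlphaScreen. Buffer was PBS pH 7.4 with 0.01% Tween-20. Incubations ran 30 min at room temperature, with 10 ug/mL donor/acceptor beads.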
JMJD2A Tudor inh: inhibitors of human JMJD2A Tudor domain; AlphaScreen JMJD2A-Tudor / H3K4me3 peptide binding; Potency, µM (top dose mostly 114 µM), inactives show at the highest dose activity change, negative = inhibition, actives largely listed as inhibitors; 390,000 tested, 4.4% active; O75164; AID 504339; also: % is scaled to controls: 0 for no effect and ±100 for the full control effect; nearly all actives have a fitted effect of over 50% in size
L3MBTL1 inh: blocks human L3MBTL1. Q9Y468. AlphaScreen L3MBTL1–H3K9me1 peptide binding. Potency, µM (top dose mostly 57.1 µM), inactives show at the highest dose activity, negative = inhibition, usual class: inhibitors. 230,000 tested, 0.66% active. AID 485360; also: % is scaled to controls: 0 for no effect and ±100 for the full control effect; nearly all actives have a fitted effect of over 60% in size
Target sequence (Q9Y468 whole entry, looked up): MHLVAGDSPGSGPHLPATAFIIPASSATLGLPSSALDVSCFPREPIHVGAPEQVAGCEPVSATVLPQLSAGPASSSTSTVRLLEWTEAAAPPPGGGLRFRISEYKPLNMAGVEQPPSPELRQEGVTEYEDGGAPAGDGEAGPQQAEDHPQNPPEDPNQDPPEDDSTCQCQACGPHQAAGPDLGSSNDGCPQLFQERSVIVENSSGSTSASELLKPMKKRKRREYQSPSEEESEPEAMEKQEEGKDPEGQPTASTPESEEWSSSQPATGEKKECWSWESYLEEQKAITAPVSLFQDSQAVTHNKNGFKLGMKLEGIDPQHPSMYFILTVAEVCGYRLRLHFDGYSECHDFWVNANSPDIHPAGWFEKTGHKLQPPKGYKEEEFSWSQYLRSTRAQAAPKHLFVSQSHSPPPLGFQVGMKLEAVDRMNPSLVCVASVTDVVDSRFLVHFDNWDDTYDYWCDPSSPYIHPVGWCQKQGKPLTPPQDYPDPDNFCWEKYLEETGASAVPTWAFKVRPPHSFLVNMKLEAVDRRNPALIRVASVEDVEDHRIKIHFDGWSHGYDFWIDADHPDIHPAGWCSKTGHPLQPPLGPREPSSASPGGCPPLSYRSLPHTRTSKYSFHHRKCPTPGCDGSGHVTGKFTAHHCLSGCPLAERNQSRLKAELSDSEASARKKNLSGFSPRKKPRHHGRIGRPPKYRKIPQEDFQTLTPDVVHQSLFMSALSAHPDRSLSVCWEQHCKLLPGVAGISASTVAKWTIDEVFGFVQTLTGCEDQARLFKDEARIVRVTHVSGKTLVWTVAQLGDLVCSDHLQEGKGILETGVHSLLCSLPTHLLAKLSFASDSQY
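L3MBTL1 (50 nM) pre-complexed 30 min with biotinylated H3(1-15)K9me1 peptide (75 nM), then compounds added for 30 min at room temperature; AlphaScreen streptavidin donor/nickel chelate acceptor beads (10 ug/mL final) read after 30 min dark incubation.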
Sfp PPTase inh: Sfp phosphopantetheinyl transferase inhibition. Q9F4F7. Biochemical Sfp PPTase activity, qHTS. Potency, µM, without a hit: largest response in the series, negative = inhibition, most hits filed as inhibitors. 310,000 tested, 3.5% active;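 also: the enzyme is Sfp with the accession as filed and its product quenches rhodamine fluorescence; 0% = enzyme reaction without inhibitor and -100% = no enzyme wells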
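Fluorescence-quenching assay with 15 nM Sfp, 5 uM rhodamine-CoA and 12.5 uM BHQ-2-labelled ybbR peptide in pH 7.6 Hepes/MgCl2 buffer. Enzyme was pre-incubated with compound for 15 min at room temperature. Rate was taken from the 30-min fluorescence change (525/598 nm).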
G9a inh: G9a (human) methyltransferase inhibition; Q96KQ7; G9a H3K9 monomethylation, AlphaScreen, 2 h; Potency, µM (top dose mostly 102 µM), for the others: top-dose activity, negative = inhibition, actives largely listed as inhibitors; 350,000 tested, 8.8% active; AID 504332; also: % is scaled to controls: 0 for no effect and ±100 for the full control effect; nearly all actives have a fitted effect of over 75% in size
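Step 1: enzyme (final 20 nM) with compound, 15 min RT. Step 2: substrate peptide 500 nM and SAM 20 uM, 2 h RT. Step 3: anti-H3K9me1 antibody and AlphaScreen beads, 10 min, then plate read.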
BAZ2B inh: blocks human BAZ2B | Q9UIF8 | 360,000 tested, 4.4% active | AID 504333 | Potency, µM (doses to about 114 µM), without a hit: at the highest dose activity change, negative = inhibition, usual class: inhibitors | AlphaScreen BAZ2B-H3K14Ac peptide displacement; also: % is scaled to controls: 0 for no effect and ±100 for the full control effect; nearly all actives have a fitted effect of over 60% in size
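AlphaScreen displacement: compounds (up to 110uM) incubated 30 min at room temperature with a preformed 50 nM BAZ2B/50 nM biotinylated H3K14Ac peptide complex in PBS pH 7.4 with Tween-20. Donor and acceptor beads at 10 ug/mL final added, 20 min light-protected before reading.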
Starred values were filed as active, the others as inactive; ? = inconclusive; nt = not tested or not shown; [ ] = dose if it differs, or a comment. The list is not random: actives were taken first. Their share in the collection is about 12%. Calls follow the shape of the dose curve; as a rule, active = well fitted curve in the direction sought with a large enough effect; inconclusive = small, poorly fitted or top-dose-only effect, or another doubt; inactive = no such curve, though single readings can be large; an effect the other way counts as inactive or inconclusive. Potency is read from the fitted curve at half-maximal effect.

SMILES	HP1b chromo inh	JMJD2A Tudor inh	L3MBTL1 inh	Sfp PPTase inh	G9a inh	BAZ2B inh
COc1ccccc1Nc1nc(-c2sc(N)nc2C)cs1	?	?	-7.6%	50.1µM*	12.6µM*	?
O=C(CN1CCN(c2ccccc2)CC1)c1ccc2cc[nH]c2c1	28.1%	-12.5%	nt	?	11.2µM*	13.9%
C[C@]12CCC(=O)C=C1CC[C@@H]1C2[C@@H](O)C[C@@]2(C)[C@H]1CC[C@]2(O)C(=O)CO (stereo not given in full)	nt	nt	nt	15.0%	18.2%[12.7 µM]	nt
COc1cccc(C2c3c(ncn(-c4ccccc4C#N)c3=N)Oc3ccc4ccccc4c32)c1 (stereo not given)	nt	56.2µM*	nt	nt	nt	nt
COc1ccc(N=C2C(=Nc3ccc(OC)cc3)N(c3ccc(N(C)C)cc3)C(=S)N2c2ccc(OC)cc2)cc1	?	2.24µM*	nt	3.0%	8.91µM*	1.58µM*
COc1ccccc1CNC(=O)CCNS(=O)(=O)c1ccc2[nH]c(=O)oc2c1	1.1%	39.8µM*	nt	19.0%	-1.8%	2.7%
CCOC(=O)COc1ccc(C(=O)CC)cc1OC	24.8%	2.1%	5.6%	12.2%	6.8%	-1.7%
O=C(Nc1ccc2nc(SCC(=O)N3CCOCC3)sc2c1)c1cccc(Cl)c1	52.3%	-7.3%	nt	nt	1.0%[59 µM]	-2.8%
CCCn1c(SCC(=O)c2cc(C)c(C)cc2C)n[nH]c1=O	35.4%	-5.1%	nt	11.1%	11.2µM*	2.7%
CCC(=O)Nc1ccc(OCc2nc3ccccc3s2)cc1	-26.2%	-30.8%	nt	44.7µM*	10µM*	nt
COc1ccc(OC)c(CNc2ccc3c(c2)nc(C)n3C)c1	-9.6%	-35.9%	nt	-3.4%	35.5µM*	-35.7%
O=C(CCc1c[nH]c2ccccc12)NCc1ccc2c(c1)OCO2	14.6%	-13.8%	-7.7%	8.8%	56.2µM*	?
Cc1nn(CC(=O)Nc2ccc3c(c2)OCO3)c(C)c1Cl	45.1%	1.6%	nt	-1.3%	70.8µM*	-13.8%
Cc1ccc(N(CC(=O)NC2CCCCC2)C(=O)Cn2nnc(-c3ccc(C)o3)n2)cc1	5.8%	-33.3%	-12.7%	18.7%	-34.3%	-16.6%
CCOc1ccccc1Nc1sc(C(=O)c2ccc(Cl)cc2)c(N)c1C(=O)NCCc1ccccc1	21.7%	-24.7%	nt	nt	-37.8%[59 µM]	-28.5%
CC1CCCN(S(=O)(=O)c2ccc(NC(=O)CN3C(=O)NC(C)(c4ccccc4)C3=O)cc2)C1 (stereo not given)	-5.0%	-29.7%	-4.7%	nt	56.2µM*	-9.3%
C#CCOCCOCCOCCNc1nc(N2CCN(C(=O)[C@H]([C@@H](C)CC)n3cc([C@@H](N)Cc4ccc(O)cc4)nn3)CC2)nc(N2CCN(C(=O)[C@H]([C@@H](C)CC)n3cc([C@@H](N)CC(C)C)nn3)CC2)n1	22.0%	44.7µM*	-10.2%	-29.0%	-19.4%[59 µM]	?
O=C(/C=C/c1ccccc1F)c1cccc([N+](=O)[O-])c1	-1.8%	?	-0.5%	2.82µM*	28.2µM*	?
O=S(=O)(O)c1ccc(Cl)c(Cl)c1	19.4%[57 µM]	-7.6%	nt	nt	nt	nt
Cc1c(Cl)ccc2c1NC(=O)C21NC(CCC(N)=O)[C@H]2C(=O)N(c3ccc(Cl)cc3)C(=O)[C@H]21 (stereo not given in full)	59.7%	-22.2%	-9.6%	-15.2%	39.8µM*	0.5%
CCN1C(=NCC2CC2)N[C@@H](c2cccc(C(F)(F)F)c2)C(C(=O)OC)=C1C	19.9%	-11.2%	-3.7%	14.6%	-1.2%[12.7 µM]	7.7%
CCc1ccccc1NC(=O)CSc1nc2c(c(=O)[nH]1)CN(Cc1ccccc1OC)CC2	39.0%	4.6%	nt	nt	?	3.8%
O=C(O)c1ccc(-n2cccc2/C=C2/NC(=O)N(c3cccc(Cl)c3)C2=O)cc1	?	20µM*	nt	?	8.91µM*	15.8µM*
COc1ccc(Nc2cc(C(=O)NCCCN3CCN(c4ccccc4F)CC3)c3ccccc3n2)c(OC)c1	-33.5%	10µM*	nt	nt	12.6µM*	nt
COc1ccc(CCN(C)C(=O)CSc2nnc(C3CC3)n2N)cc1OC	28.0%	-1.4%	9.7%	nt	39.8µM*	-4.7%
SMILES	HP1b chromo inh	JMJD2A Tudor inh	L3MBTL1 inh	Sfp PPTase inh	G9a inh	BAZ2B inh
CC(=O)N1c2ccccc2Sc2ccccc21	16.4%	-4.7%	-0.4%	22.9%	12.4%	5.7%
CCc1nnc(NS(=O)(=O)c2ccc(NC(=O)/C=C/c3ccccc3Cl)cc2)s1	17.1%	-13.2%	-12.0%	21.5%	?	?
CCOC(=O)C(Cc1c[nH]c2ccccc12)NC(=O)c1ccccc1Br (stereo not given)	37.7%	-16.2%	-1.5%	9.3%	17.0%	-25.5%
COc1cc(/C=N/NC(=O)C2=NNC(=O)C2C)ccc1O (stereo not given)	4.9%	?	nt	50.1µM*	?	?
CCOc1ccccc1NC(=O)C(=O)NCCc1sc(-c2cccc(F)c2)nc1C	-1.2%[57 µM]	0.0%	nt	nt	-2.0%[59 µM]	0.4%
Cc1ccc(CN2CC(C(=O)Nc3nnc(SCc4c(Cl)cccc4Cl)s3)CC2=O)cc1 (stereo not given)	-5.9%	?	-21.1%	10.4%	10µM*	?
Cc1nc(N=Nc2ccc(O)cc2)n[nH]1	36.9%	6.5%	nt	?	-119.4%[59 µM]	?
Cc1cc2c(s1)c1cnn(Cc3cccc(Br)c3)c(=O)c1n2C	nt	-32.9%	nt	nt	nt	nt
Cc1cccc(C)c1NC(=O)CCS(=O)(=O)c1ccc(Br)cc1	22.7%	-9.1%	nt	12.9%	7.0%	-0.4%
COCCn1c(=O)c(C)nc2cncnc21	nt	nt	nt	12.1%	5.0%[0.501 µM]	nt
CC(=O)Oc1ccc2c(=O)c(Oc3ccccc3)c(C)oc2c1OC(C)=O	37.9%	?	-11.6%	?	3.16µM*	-5.1%
Cn1c(CNS(=O)(=O)c2ccc(Cl)cc2)n[nH]c1=S	32.9%	6.31µM*	4.8%	-1.3%	?	8.8%
Cc1cccc(-c2nc3ccccc3c(=O)n2NC(=S)N(C)C)c1	-46.9%	89.1µM*	7.5%	31.6µM*	8.91µM*	-5.3%
CC(=O)c1ccc(OCC(O)CN2CCN(S(=O)(=O)c3c(C)c(C)cc(C)c3C)CC2)cc1 (stereo not given)	7.4%	-34.1%	nt	-6.4%	50.1µM*	-18.9%
CCc1ccc2c(O)c3c(cc2c1C(=O)OC)C(=O)c1c(O)ccc(O)c1C3=O	nt	nt	nt	-27.4%	?	nt
